Assay results: the supplement of paper PMC6555819

tested on: VDR:RXRa (NR concentration 270 nM, RXRa partner concentration 90 nM); experiment: PBM binding z-score (relative to random genomic background probes); higher = stronger binding; sequences stand for … in GC…GCGATTGACAGCGTAGAATGAAGG
Experimental: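 Protein-binding microarray (Agilent 4x180K custom design, double-stranded 60-nt probes: 5' GC cap, 34-nt variable region, 24-nt constant primer region; full probe sequence given). Purified or IVT nuclear receptor:RXRα heterodimers (3:1 NR:RXRα, mostly 270:90 nM) or homodimers were incubated for 1 h in PBS with 2% milk and no ligand, then detected with Alexa488 antibodies. Fluorescence from o1-orientation probes (~5 replicates averaged) was converted to z-scores against 500 random hg19 background probes. Variable regions are seed direct-repeat (DR0–DR5) sites, all their single-nucleotide variants and half-site ablations.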

Sequence	PBM binding z-score
CCGACTGTGGCATAAGGTTACCATAAGCCAGCCC	0.153
AGTCAAAGTTCCGGACGAGGTAACGTAAAGCACG	-0.357
CCTAGCAGGCCAATCTGGGTCACTAAAGGCTTGA	0.366
ATCGAAAGGTCGAAGGTGAGTTTACCCACCCGAA	4.33
GGAACGAGGGCACGTTGATAGCAGAGTTTGATGG	0.909
CGTGCTAGGTCAATGGTCAGCTAAAGCAGCTCGC	0.97
GCAGACATGTGAAACGCAGGTAACTCAGGGTGGC	-0.478
TCTATTAGTTGATTAGGGGAACCGAAACAGCGGA	0.739
ACTAGCAGGCCAATTTTGGGTCACTCAAACAAAG	0.456
TCTATTAGTTGATTAGGGCAAACGAAACAGCGGA	0.637
ATCTGTAGGTTAAGGGTCATTCAGGTTGGTTCGC	5.77
CAAACTAGGTCCAGGTCAAAGTCGGTTTGTGCCA	3.06
TAGCCTAGGACATTGGGCCAGTATAGTACGCATC	-0.544
CCGAGTAGGTTATGTGGCATTCAGGCAACGGTGA	-0.184
CCTCCAAGGTCAGAGAGGTCAGTGAATGCCGAGT	7.22
GCGACTGGGGCATCAGCATGTTACCATAACTTAA	-0.304
ACTATTAGTCGAGACGAGGGCAACCGATAGGTTG	0.293
CGAACGAGGGCATCAGTTGATAGCAAATGCCGAT	0.559
CCGACTGGGGCAAAGGGTACCATACTCAGTACGA	0.4
GCTGCTAGGTCAACTGATCGTCAGCTAAAGCTCG	1.13

Sequence	PBM binding z-score
CCGACTGGGGCATGAGGTTACCATAAGCCAGCCC	-0.146
CGTCCAAGGTCAGCAGGTCAGTGTAAGCGACGTG	4.14
GCTTGTAGATCGAGGTTAAGAAAGACTAAGCTAA	0.413
TCATATAGGTAAACTGGTGAAAGTCCGTAAGTTA	0.597
CCTTACGGGTCACTCCGGGTTATAGCATCGGAGT	4.18
CCTATTAGTTGACCATAAGGGCACCCGAAGCTCG	1.09
GTACCAAGGTGAAGAGGTCGTTGATGAGTAGGCG	2.71
CGAACTAGGTCAGAACAGAACAGTGAAGGATGAT	-0.0419
CCGACTGGGGAAAAGGTTACCATACTCAGTACGA	0.397
TAGCCTAGGTCATACGGGCCAGTATAGTGTCGGC	3.08
ACAGACAGGTGAGTGGAGGTAACTCAGCTGGACG	-0.0789
CCTAGCAGGCCAATCTGGGTGACTCAAGGCTTGA	-0.769
TCAGACAGGTGAAGGTAACTCCGGTACGCAGTCG	0.726
ATTGAAAGGTCGTGAGGTGAGTATACAGAAAGGC	3.71
ACTAGCAGGCCAAGGGTCCCTCAAGATTAGTCCG	-0.454
GCTGCTAGGTCAGGTTGGTCAGCTAGCGGGTACG	0.267
AGAATGAGGTTAAGACCAGGGAAACAGAATACAT	1.03
GCTGTTAGTTGAAAGGGCAACCGAATGATTCTCG	0.572
TCTTGTAGATCATCAGGAGGTTAAGAAAGATCGA	0.351
CAAACTAGGGCACCGGAAGGTCAAAGTCCGCATG	3.69
